Source: the supplement of paper PMC12636033
± gives the standard deviation of the averaged measurements. In all, about 33,000 sequences were measured (“E-score (rank enrichment, -0.5 to 0.5)”: median about -0.0068, highest 2% from about 0.24 on). Only a selection was taken, and the highest values are over-represented in it overall.

What follows are sequences tested on muMax20 (Max(13-93) K31hArg/K57hArg, M65Nle) (assay: PBM 8-mer E-score (E-score (rank enrichment, -0.5 to 0.5)); higher = stronger preferential binding).
Procedure: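 Protein binding microarray (universal PBM chip covering all 10-mers in fixed probe flanks) with chemically synthesized human Max(13-93) bHLH-LZ analogs (not full-length Max) bearing noncanonical residues (hArg, Tha, Aib, Nle at 65) and aromatic Cys staples. Read-out per 8-mer (and its reverse complement): E-score (rank-based enrichment, -0.5 to 0.5) and Z-score of median probe intensity.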

Row | Sequence | PBM 8-mer E-score
1 | ATAACACC | 0.134 ± 0.014
2 | TATTATCA | 0.161 ± 0.013
3 | AACAACAT | 0.168 ± 0.037
4 | CCGATGGA | -0.246 ± 0.043
5 | ACCACCCC | -0.0712 ± 0.063
6 | CTGGTCTC | -0.256 ± 0.045
7 | GAATAACC | 0.0359 ± 0.041
8 | CTGTTTAC | 0.106 ± 0.041
9 | ACACCCGG | -0.144 ± 0.016
10 | TACGGCTA | -0.0274 ± 0.029
11 | AATGACTC | 0.152 ± 0.015
12 | AATATAGA | 0.292 ± 0.049
13 | CTCTGCGA | -0.167 ± 0.1
14 | AGACATAG | -0.014 ± 0.18
15 | TATGAATA | 0.159 ± 0.029
16 | AAAGTATA | 0.315 ± 0.012
17 | TAAAACCA | 0.131 ± 0.048
18 | CTGTGGTA | 0.0865 ± 0.061
19 | CCCAGAGC | -0.115 ± 0.017
20 | GCGTGCAA | 0.0854 ± 0.022
21 | CCTCGACA | -0.0844 ± 0.042
22 | ATGCAATG | -0.00261 ± 0.02

Row | Sequence | PBM 8-mer E-score
23 | AATCCGAC | 0.0325 ± 0.024
24 | TATAAAGA | 0.252 ± 0.053
25 | AGGTCCGC | -0.129 ± 0.034
26 | AATAAATT | 0.213 ± 0.037
27 | CAATGTGA | 0.148 ± 0.0073
28 | GGATGATA | 0.0453 ± 0.067
29 | ATTGTAAG | 0.16 ± 0.042
30 | ATCAAAAA | 0.284 ± 0.035
31 | GTAACACA | 0.26 ± 0.11
32 | CTATTATA | 0.0941 ± 0.095
33 | ATAATTAG | 0.223 ± 0.1
34 | ATGAGACC | -0.0938 ± 0.12
35 | TGGGTTAA | 0.053 ± 0.046
36 | AGCCTATA | 0.25 ± 0.083
37 | AAACGAGT | 0.044 ± 0.013
38 | AAAGTAGA | 0.0577 ± 0.0065
39 | ACCATATA | 0.278 ± 0.042
40 | ACGTGTAC | 0.233 ± 0.056
41 | ACATCATC | 0.166 ± 0.041
42 | GATAACGC | 0.105 ± 0.11
43 | ATAAATAT | 0.319 ± 0.01
44 | TATATTAA | 0.179 ± 0.025

Row | Sequence | PBM 8-mer E-score
45 | CCTGTACA | 0.0242 ± 0.16
46 | GCTCACCA | -0.15 ± 0.068
47 | CCATACAG | -0.0198 ± 0.047
48 | AGCATTAT | 0.262 ± 0.048
49 | CCAAGTGG | -0.15414 ± 2.1e-05
50 | AATCAACA | 0.256 ± 0.032
51 | ACGTTATC | 0.0863 ± 0.046
52 | ACGTGAAA | 0.249 ± 0.083
53 | CTATGATA | -0.0149 ± 0.015
54 | GTGTTATA | 0.2767 ± 0.0021
55 | ATTCTAGC | -0.0188 ± 0.08
56 | ATTATTTA | 0.256 ± 0.072
57 | CATAAAAA | 0.254 ± 0.044
58 | AAAAATTT | 0.164 ± 0.0071
59 | CGCCGTGA | -0.131 ± 0.031
60 | CAGATGTA | 0.138 ± 0.011
61 | ACATACAC | 0.165 ± 0.057
62 | ACCTATAA | 0.0216 ± 0.083
63 | AAGCATGC | 0.254 ± 0.074
64 | GGGCGGGA | 0.256 ± 0.051
65 | TAGGATGA | -0.00288 ± 0.12
66 | ACTATATG | 0.191 ± 0.089

Row | Sequence | PBM 8-mer E-score
67 | GTAGACAA | 0.173 ± 0.061
68 | AAACGCGA | 0.0862 ± 0.15
69 | CCGTGGCA | -0.149 ± 0.013
70 | AACATAAA | 0.168 ± 0.035
71 | ATTATAAT | 0.201 ± 0.042
72 | GCAGCCAC | -0.0591 ± 0.03
73 | GCATTTAA | 0.0477 ± 0.11
74 | ACTTGATA | 0.242 ± 0.033
75 | ACATGCAC | 0.185 ± 0.034
76 | ACATACGC | 0.078 ± 0.081
77 | CGGTTTTC | 0.00594 ± 0.054
78 | AGTTTATC | 0.138 ± 0.08
79 | CCTTCGCG | -0.228 ± 0.019
80 | GCCTCTCC | 0.0347 ± 0.12
81 | AAATAATC | 0.0578 ± 0.046
82 | CAATAATA | 0.304 ± 0.0083
83 | TATTAATA | 0.288 ± 0.051
84 | CATCTCAC | -0.0239 ± 0.23
85 | CGATTACC | -0.0103 ± 0.049
86 | CCAACAGA | -0.00227 ± 0.052
87 | CTGTGAGC | -0.113 ± 0.058
88 | GCCGCCCC | -0.0538 ± 0.0099

Row | Sequence | PBM 8-mer E-score
89 | ACATGCGG | 0.00547 ± 0.099
90 | GGGGTGAA | 0.0293 ± 0.058
91 | AAGCGGCG | -0.253 ± 0.0057
92 | AACACTCT | -0.00142 ± 0.039
93 | GGGTGGTA | -0.00184 ± 0.074
94 | CTTGTAAA | 0.217 ± 0.015
95 | ACGCTCGC | 0.0344 ± 0.16
96 | ACGTATCT | 0.0322 ± 0.12
97 | CATAATGA | 0.0649 ± 0.033
98 | ATGATTGA | 0.127 ± 0.063
99 | GTTGTATA | 0.249 ± 0.025
100 | CGCAACAC | 0.0683 ± 0.035
101 | AGTATACT | 0.258 ± 0.04
102 | AAATTGTT | 0.136 ± 0.14
103 | ATGTGATA | 0.24 ± 0.12
104 | CCAGGCTA | -0.296 ± 0.027
105 | TAATGTAA | 0.252 ± 0.024
106 | CATCTTCC | 0.14 ± 0.005
107 | TATTAAAA | 0.226 ± 0.062
108 | CGTAACTC | -0.0982 ± 0.11
109 | GCATGATA | 0.249 ± 0.015
110 | CTCACGGA | -0.205 ± 0.023
